This note sets out measurements from ChEMBL document CHEMBL1157539, “Thousands of chemical starting points for antimalarial lead identification” (Nature, 2010).

The full ranking holds about 13,000 compounds; the median of “IFI” is about 4, and the highest 2% start at about 17. This is one part of a sample in which the highest values are shown more often than they occur.

This test is described as follows: GSK_TCMDC: Inhibition Frequency Index (IFI). The number of non-kinase HTS assays where a compound showed > 50 % inhibition, expressed as a percentage of the number of such assays in which the compound was tested. Type of test: functional.
For `CCN(CC)c1ccc(C(c2ccc(N(CC)CC)cc2)c2ccc([N+](=O)[O-])cc2)cc1`, the IFI worked out at 4.35%. For `COc1cc2ccccc2c(OC)c1CNCCCCCCNCc1c(OC)cc2ccccc2c1OC` the value was 12.9%. For `FC(F)(F)c1cccc(Nc2nc3ccccc3nc2Nc2cccc(C(F)(F)F)c2)c1` the value was 10%. Then `N=C(/N=C(/NCCCCCCN/C(=N/C(=N)NCc1ccc(Cl)c(Cl)c1)N1CCCCC1)N1CCCCC1)NCc1ccc(Cl)c(Cl)c1`, with 18.8%; and `CON=Cc1sc(CNCCCN=c2cc(O)c3ccccc3[nH]2)c(C)c1Br`, with 6.52%. In turn, `Cn1nccc1C(=O)NCCNCc1ccc(-c2ccc(-c3nc4cc(F)ccc4[nH]3)cc2)cc1` returned an IFI of 8.91%. Then `CCn1c(C(C)C)cc2c3c(N)nc(N)nc3ccc21`, with 2.88%; and `CCNc1cc(C)nc(Nc2ccc(NC(=O)c3c(F)cccc3Cl)cc2)n1`, with 18.2%; and `c1ccc2c(NCCCCCCCNc3ccnc4ccccc34)ccnc2c1`, with 11.3%. Then `COc1cc(C)cc(CN2CCC(Cc3ccccc3)CC2)c1O`, with 0.84%; and `CC(=O)Nc1ccc(CN2CCC(NC(=O)c3ccc(-c4cccc(C(F)(F)F)c4)s3)CC2)cc1`, with 10.3%; and `Nc1ccc(-c2nc3cc(C4=N[C@H]5CCCC[C@H]5N4)ccc3o2)cc1[N+](=O)[O-]`, with 1.41%. Then `Cc1nc(C)c(-c2ccc(S(=O)(=O)c3ccc(Cl)cc3)cc2)c(O)c1Cl`, with 0.78%; and `Cc1cc(N[C@@H](Cc2ccccc2)C(=O)NCc2cccc(F)c2)nc(NCCc2ccc(F)cc2)n1`, with 9.09%; and `CCCCN(CCCC)CCCN(CCCN(CCCC)CCCC)c1cc(C)nc(Nc2ccc3cc(Br)ccc3c2)n1`, with 15.2%.

`CC(=O)Nc1cccc(Nc2nccc(Nc3ccc(Oc4ccccc4)cc3)n2)c1` yielded an IFI of 4.96%. `CCc1cc(COc2ccc(CNCCC(C)C)cc2I)c(OCc2ccccc2)c(COc2ccc(CNCCC(C)C)cc2I)c1` displayed an IFI of 14.3%. Consider `CCCCCCOc1ccc(/C(N)=N\Cc2ccccc2)c2c1CCCC2`, for which the IFI turned out to be 13.3%. In the case of `O=C(Nc1ccc(C(=O)Nc2ccc(C3=NCCN3)cc2)cc1)Nc1ccc(C2=NCCN2)cc1`, the IFI came out at 5.84%. `CC(=NNC(S)=Nc1ccccc1Cl)c1ccccn1`: the IFI stood at 6.57%. For `Fc1ccc2[nH]c(-c3cccc(-c4ccc(CN5CCC(CCN6CCCCC6)CC5)cc4)c3)nc2c1` the value was 8.33%. For `CC(CCON1C(N)=NC(N)=NC1(C)C)c1ccc(Cl)c(Cl)c1` (stereo not drawn) the value was 7.09%. Then `O=C(Nc1cccc(C(F)(F)F)c1)Nc1ccc2nonc2c1`, with 22.5%.

Regarding `Cc1c(-c2cccc(C(C)(C)NCCCN3CCCCC3)c2)cnc(N)c1C`, the IFI is 0.74%. As for `C=C(C)Cn1cc(C2CCN(CCN3CCC(CNC(=O)c4ccc(-c5ccc(C#N)cc5)cc4)CC3)CC2)c2ccccc21`, the IFI came out at 10.9%. For `CCn1c(-c2nonc2N)nc2c(Cl)ncc(O[C@H](CCN)c3ccccc3F)c21` the value was 23.1%; for `CCc1ccc(CN2CCC(CNC(=O)c3cc(-c4cccc(Cl)c4)cs3)C2)cc1` (stereo not drawn), 8.16%.

For `COc1cc(NCC(C)CNCc2cn(Cc3ccccc3)c3ccccc23)nc2ccccc12` (stereo not drawn), the IFI was 7.19%. For `CCOc1c(CCNCCCCNCCc2ccc3ccccc3c2OCC)ccc2ccccc12` the value was 18.4%. Then `CC(C)(CNCc1cccc(Oc2cccc(C(F)(F)F)c2)c1)c1nc(-c2ccnc(N)n2)c(-c2ccc(Cl)c(O)c2)[nH]1`, with 4.35%; and `O=c1c(Br)ccccc1Br`, with 11.6%. Then `COc1ccc(CNCc2ccc(-c3ccc(-c4nc5cccc(C)c5[nH]4)cc3)cc2)cc1`, with 13.1%; and `CC(Cc1ccc(OCCN2CCN(c3ccccc3)CC2)cc1)NCC(O)c1cccc(Cl)c1F` (stereo not drawn), with 12%; and `O=C(NCCCCN1CCC(c2ccc(-c3ccco3)cc2)CC1)c1ccc(NC(=O)c2ccc(Cl)cc2)cc1`, with 5.98%. Turning to `Cc1cccc2nc(-c3cccc(-c4cccc(NC(=O)C(C)CN(C)C)c4)c3)[nH]c12` (stereo not drawn), the IFI is 3.6%.

With `Cc1cc(N[C@@H](Cc2ccccc2)C(=O)NCc2cccc(F)c2)nc(Nc2ccccc2)n1`, the IFI worked out at 4.76%. Then `CC(C)C(=O)NC(c1ccc(N(C)C)cc1)c1cc(Cl)c2cccnc2c1O` (stereo not drawn), with 5.38%; and `Cc1c(CN2CCCCC2)cccc1OCCCNc1nc(NCCc2ccc(O)cc2)nc(N2CCNCC2)n1`, with 7.58%.

The compound `Cc1cc(=NN=CC=Cc2ccccc2)c2cc(F)ccc2[nH]1` returned an IFI of 0.75%. For `CCN(CC)CCOc1ccc(NC(=O)c2oc3ccccc3c2C=Cc2ccccc2)cc1` the value was 18.5%; for `O=c1[nH]ccc2nc(N[C@@H]3CCNC3)nc(Nc3cc(Cl)cc(Cl)c3)c12`, 16.7%; for `CCCCOc1ccc(C(=O)C(CCC(CNC(C)(C)C)C(=O)c2ccc(OCCCC)cc2)CNC(C)(C)C)cc1` (stereo not drawn), 25.4%. Then `Fc1ccc2[nH]c(-c3cccc(-c4ccc(CNCc5ccccc5)cc4)c3)nc2c1`, with 8.57%; and `Cc1cc(SC(C)(C)C)cc2c(Cl)c(C(N)=O)cnc12`, with 32.5%; and `Oc1ccc(CCNc2nc(NCCOc3cccc4ccccc34)nc(N3CCNCC3)n2)cc1`, with 16.4%.

On to `COc1cc(C)nc2ccc(NC(=O)Nc3ccc([N+](=O)[O-])cc3C)cc12`, for which the IFI came to 3.01%. For `CCCCNc1cc(C)nc(NCc2ccccc2)n1` the value was 9.72%; for `COc1ccc(NS(=O)(=O)c2cccc(C(=O)Nc3ccc(C(F)(F)F)cc3)c2)cc1N1CCN(CC(C)C)CC1`, 2.84%; for `FC(F)(F)COc1c(CCNCCCCNCCc2ccc3ccccc3c2OCC(F)(F)F)ccc2ccccc12`, 19.3%. For `CC1(C)N=C(N)N=C(Nc2ccc(Cl)cc2)N1` the value was 0.76%. As for `COc1ccccc1-n1ccnc1SCC(=O)Nc1cccc(C(F)(F)F)c1`, the IFI was found to be 5.93%.

In the case of `Nc1c2ccccc2nc2ccc(Cl)cc12`, the IFI was 9.03%. For `CC1CC1C(=O)NC1CCN(CC2(c3ccccc3)CCCCC2)CC1` (stereo not drawn) the value was 6.38%; for `CN(C)CC(O)COc1ccc(Nc2ncc([N+](=O)[O-])c(Nc3ccccc3O)n2)cc1` (stereo not drawn), 6.21%.

The compound `CCn1c(-c2nonc2N)nc2c(-c3cccc(NC(=O)Nc4ccccc4Cl)c3)ncc(OCCCN)c21` displayed an IFI of 18.2%. The compound `CCc1c(C)nc(-n2nc(C)cc2NC(=O)C(CC)c2ccccc2)[nH]c1=O` (stereo not drawn) displayed an IFI of 11.8%. Take `CCN(CC)CCN(Cc1ccc(-c2ccc(C(F)(F)F)cc2)cc1)C(=O)Cn1c(/C=C/c2ccco2)nc(=O)c2ccccc21`: the IFI is 5.52%. For `CCn1c(-c2nonc2N)nc2c(-c3ccc(CO)o3)ncc(OCCCN)c21` the value was 15.4%; for `CCN(CC)CCN(Cc1ccc(-c2ccc(C(F)(F)F)cc2)cc1)C(=O)Cn1c(CCc2cccc(F)c2F)nc(=O)c2ccccc21`, 8.39%.

On to `O=C(Nc1cccc(Cl)c1)c1cnc(N2CCN(c3ccncc3)CC2)c(Cl)c1`, for which the IFI stood at 16.7%.

Consider `COc1cc(NCCCCCNc2cc(Cl)nc3ccccc23)nc2ccccc12`, for which the IFI is 15.8%. `O=C(Nc1ccc(Cl)cc1)c1cccc2nc(C(F)(F)F)[nH]c12` showed an IFI of 21.3%. For `COc1ccc2ncc(F)c(CCN3CC[C@@H](CNCc4nc5c(cc4C)SCC(=O)N5)C3)c2n1` the value was 5.83%. For the compound `O=C(NCCOc1ccccc1)[C@H](Cc1ccccc1)Nc1ccnc(NCC2CCCCC2)n1`, the IFI amounted to 20%. On to `COc1ccc2nc3cc(Cl)ccc3c(Nc3ccc(O)c(CNC(C)C)c3)c2c1`, for which the IFI is 7.64%. Then `CC(C)Cn1cc(C2CCN(CCN3CCC(CNC(=O)c4ccc(-c5ccc(C(F)(F)F)cc5)cc4)CC3)CC2)c2ccccc21`, with 9.17%; and `N#Cc1ccc(CNCCCCCCNCc2ccc(C#N)c3ccccc23)c2ccccc12`, with 7.04%; and `Cc1cccc(C)c1N1CCN(C2CCC(NC(=O)c3cc4ccccc4[nH]3)CC2)CC1` (stereo not drawn), with 13.2%. Then `CC(C)c1ccc(CN2CCC(NC(=O)c3ccc(-c4cccc(Cl)c4)s3)CC2)cc1`, with 12.1%; and `Cc1cc(N2CCCC2)nc(Nc2ccc(NC(=O)COc3ccccc3)cc2)n1`, with 22.2%. For `O=S(=O)(Nc1cccc(CCN2CCCCC2CCN2CCCC2)c1)c1ccc(Oc2ccccc2)cc1` (stereo not drawn) the value was 17.5%; for `COc1ccccc1/C=C/C(=O)NC1CCC(CCN2CCc3ccc(-c4cc(C)no4)cc3CC2)CC1` (stereo not drawn), 3.88%; for `O=C(Nc1ccc(Cl)c(C(F)(F)F)c1)Nc1ccc(Cl)c(C(F)(F)F)c1`, 12.7%. The compound `CN(C)CCCNc1ncnc2c1[nH]c1ccc(F)cc12` returned an IFI of 2.14%. Then `COc1c(C2CCN(CCCCNC(=O)c3ccc(-c4ccc(Cl)cc4)cc3)CC2)ccc2c1C(C)(C)CCC2(C)C`, with 6.82%. Then `O=C(Nc1cccc(C(F)(F)F)c1)Nc1ccc(Cl)c(C(F)(F)F)c1`, with 16.7%. Compound `CCOc1ccc2nc3cc(N)ccc3c(N)c2c1` had an IFI of 2.08%. Then `CC1(C)C(=O)Nc2ccc3c(c21)CC1SC(=O)NN=C31` (stereo not drawn), with 2.22%; and `CC(Cc1ccc(OCCN2CCN(c3cccc(C(F)(F)F)c3)CC2)cc1)NCC(O)c1cccc(C(F)(F)F)c1` (stereo not drawn), with 10.8%; and `CCCOc1ccc(CCNCCCCNCCc2ccc(OCCC)c3ccccc23)c2ccccc12`, with 12.5%. Then `N=C(N)Nc1nc(-c2cccc(NC(=O)NCc3ccc(OC(F)(F)F)cc3)c2)cs1`, with 3.79%; and `CCCOc1c(CCNCCCCNCCc2ccc3ccccc3c2OCCC)ccc2ccccc12`, with 14.7%; and `Cc1cc(N[C@@H](Cc2ccccc2)C(=O)NCCCOC(C)C)nc(NCCc2ccc(F)cc2)n1`, with 2.44%. Then `CCCCOc1cc(OC)c2ccccc2c1CCNCCCCNCCc1c(OCCCC)cc(OC)c2ccccc12`, with 19.1%; and `CSc1ccc(CN2CCC(NC(=O)c3ccc(-c4cccc(C(F)(F)F)c4)s3)CC2)cc1`, with 15.2%; and `O=C(Nc1ccc(SC(F)(F)F)cc1)Nc1ccc(Cl)c(Cl)c1`, with 18.7%.

For the compound `O=C(Nc1ccc([N+](=O)[O-])cc1)Nc1cc(OCC(F)(F)F)cc(OCC(F)(F)F)c1`, the IFI stood at 9.6%. Turning to `O=S(=O)(NCCN1CCCC1)c1ccc(-c2ccc(CNCc3ccccc3)cc2)cc1F`, the IFI came out at 6.54%.
